# Assay outcomes from PubChem BioAssay.
# Cy5 interf NS3h – Cy5 fluorescence quenchers or enhancers, artefact control for HCV NS3 helicase inhibitor project, biochemical, ChemBridge library, Cy5 readout. fluorescence interference ratio at 100 µM. 16,000 compounds, 6% hits. Cy5-dT15 DNA with NS3h, fluorescence interference; actives lie on both sides; signal over control mean, under 1 quenches;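 active means compound fluorescence over control fluorescence at most 0.8, a quencher, or at least a set upper limit, an enhancer; inactive means ratio between 0.8 and the set upper limit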
# HCV NS3h FP – HCV NS3 helicase inhibitors, primary screen, biochemical, fluorescence polarization, ChemBridge library; 16,000 compounds, 1.6% hits; AID 687043, 2013; inhibition, % at 100 µM; NS3h Cy5-dT15 DNA binding;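 active means inhibition above the average over every tested compound plus 3 SD, cut at about 40% in these data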
# HCV NS3h conf – HCV NS3 helicase inhibitors, retest, confirmation, biochemical, fluorescence polarization, ChemBridge library. shares compounds with HCV NS3h FP. NS3h binding to Cy5-dT15 DNA. inhibition, % at 100 µM. 240 compounds, 20% hits. AID 720485, 2013;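 active means percent inhibition of 50% or more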
# SSB-DNA FP CB – E. coli SSB-DNA binding inhibitors, counter-screen for HCV NS3 helicase inhibitor project, biochemical, fluorescence polarization, selected ChemBridge compounds; shares compounds with HCV NS3h FP; E. coli SSB binding Cy5-dT15; inhibition, % at 100 µM; 240 compounds, 40% hits; AID 720486, 2013;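 active means inhibition of at least 50%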;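 further: displacers lower Cy5 polarization so higher inhibition means more SSB displaced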
# Target sequence (P0AGE0 whole entry, looked up): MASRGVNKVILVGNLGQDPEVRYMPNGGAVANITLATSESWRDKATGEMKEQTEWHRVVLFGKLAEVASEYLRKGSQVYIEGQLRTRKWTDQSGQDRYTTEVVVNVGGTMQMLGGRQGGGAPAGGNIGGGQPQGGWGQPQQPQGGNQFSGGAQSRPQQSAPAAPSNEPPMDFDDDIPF
# Cy5 SSB fluor CB – Cy5 fluorescence interference with SSB-bound oligo, artefact control for HCV NS3 helicase inhibitor project, biochemical, E. coli SSB, selected ChemBridge compounds. shares compounds with HCV NS3h FP. Cy5-dT15/E. coli SSB fluorescence interference; actives lie on both sides. fluorescence interference ratio at 100 µM. 240 compounds, 8% hits;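 active means fluorescence interference ratio at or above 1.2, signal boosting, or at or below 0.8, signal quenching; inactive means ratio between 0.8 and 1.2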;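 further: ratio of compound well signal to mean negative control signal so 1 means no effect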
# Cy5 interf conf – Cy5-DNA-NS3h complex fluorescence interference, confirmation, artefact control for HCV NS3 helicase inhibitor project, biochemical, ChemBridge library | 240 compounds, 44% hits | fluorescence interference ratio at 100 µM, hits read low | shares compounds with HCV NS3h FP | AID 720489, 2013 | Cy5-dT15 DNA/NS3h fluorescence interference counterscreen;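 active means fluorescence interference ratio at or below 0.8 quencher or at or above a set limitenhancer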;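 further: ratio of compound fluorescence to mean of negative controls so 1 means no interference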
# * = called active by the depositor. In the library only some 6.9% were active in any assay of this set; here they are far more common.
SMILES,Cy5 interf NS3h,HCV NS3h FP,others
Cc1ccc(N2C(=O)NC(=O)/C(=C\C=C\c3ccccc3)C2=O)cc1,0.91,14,
Cc1ccc(C)c(COc2cc(C)cc3oc(=O)c4c(c23)CCC4)c1,1.1,8,
COc1ccc(C(c2c(O)c3ccccc3oc2=O)c2c(O)c3ccccc3oc2=O)cc1Cn1nc(C)c([N+](=O)[O-])c1C,0.95,10,
Cc1[nH]c2cc(S(=O)(=O)O)c(Oc3ccccc3)cc2c1CCN,1,46*,HCV NS3h conf=27;SSB-DNA FP CB=98*;Cy5 SSB fluor CB=0.9;Cy5 interf conf=0.96
O=C(Nc1nc2ccccc2s1)C(Cl)(Cl)Cl,0.94,4,
Cc1ccc(NC(=O)c2nc[nH]c2C(=O)Nc2ccc(Br)cc2C(=O)c2ccccc2)cc1,1.1,-2,
O=[N+]([O-])c1ccc(N2CCOCC2)c(F)c1Br,0.94,-2,
O=C1NC(=O)N(c2ccc(Cl)cc2)C(=O)/C1=C\c1cc(Br)cc(Cl)c1O,0.89,14,
COc1cccc(C=C2C(=O)NC(=O)NC2=O)c1,0.98,32,
O=Cc1cn(Cc2ccccc2F)c2ccccc12,1,17,
COc1ccc(O)c(CN2CCN(Cc3ccc(F)cc3)CC2)c1,1.2*,64*,HCV NS3h conf=3;SSB-DNA FP CB=11;Cy5 SSB fluor CB=0.94;Cy5 interf conf=0.97
O=C1NC(=S)NC(=O)C1=Cc1ccc(OCc2ccccc2)c(OCc2ccccc2)c1,0.84,-2,
COc1ccc(N2C(=O)/C(=C/c3ccc(-c4cc(C(=O)O)ccc4Cl)o3)C(=O)NC2=S)cc1,1.1,33,HCV NS3h conf=35;SSB-DNA FP CB=67*;Cy5 SSB fluor CB=0.88;Cy5 interf conf=0.8*
COc1ccc(CN2CCNCC2)cc1OC,0.99,-7,
